From PubChem
Only some compounds are listed: those with a hit (about 7.2% of all), similar ones and a draw of the others.
PK Bst – modulators of Bacillus stearothermophilus pyruvate kinase | actives 1.2% (n = 51,000) | Potency, µM | purified pyruvate kinase, luminescence ATP production; ribose 5-phosphate activator present at AC10 | AID 361; in the data active = potency below about 11 µM; inconclusive = mostly about 12 µM to 25 µM;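 the screen sought inhibitors and activators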;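 also: scaled between full activation by ribose 5 phosphate and full inhibition by luteolin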
Luciferase inh – firefly luciferase inhibition; purified firefly luciferase, luminescence, 8 min; Potency, µM (doses to about 57.1 µM), inactives show at the highest dose activity change, negative = inhibition, usual class: inhibitors; actives 2.2% (n = 72,000); also: % is scaled to controls: 0 for no effect and ±100 for the full control effect; nearly all actives have a fitted effect of over 40% in size
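Luminescence read-out after 8 min at room temperature; enzyme reaction used luciferin plus 10 uM ATP (linear range) in imidazole buffer pH 7.2 with KCl, MgCl2, Tween 20 and BSA. Each sample was run as a titration.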
HEK293 cAMP ctrl – parental HEK293 cAMP activation (counter-screen); parental HEK293 CNG cAMP sensor, membrane potential fluorescence; actives 2.5% (n = 73,000); Potency, µM (series often up to 57.1 µM), inactives show at the highest dose activation, hits mostly activators; also: % of control where 0% means no effect; nearly all actives have a fitted effect of over 55% in size
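Parental HEK 293 cells stably expressing a cAMP-gated CNG channel were loaded with membrane potential dye containing 100 uM RO 20-1724 for 60 min. Compound added for 30 min; depolarization read as fluorescence intensity at 590 nm.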
Tau fil binding – binds recombinant human tau filaments | recombinant tau filaments, thioflavin S fluorescence, 15 h; filaments grown with octadecylsulfate alongside compound | P10636 | actives 2% (n = 71,000) | Potency, µM (highest dose often 57.1 µM), inactives show at the highest dose activity change, negative = inhibition;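 also: % is scaled to controls: 0 for no effect and ±100 for the full control effect; actives lower thioflavin S fluorescence by blocking filaments or displacing dye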
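Tau 2 uM in ThS buffer dispensed; compound added; 60 uM ODS added (finals 1 uM tau, 30 uM ODS); 15 h 37 C; fluor ex450/em510.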
TSHR agonist – activates the human thyroid stimulating hormone receptor | HEK293-CNG-TSHR cells (CNG channel as cAMP sensor), membrane potential dye, cAMP | actives 0.48% (n = 73,000) | Potency, µM (doses to about 57.1 µM), for the others: at the top dose activation, usual class: activators | AID 926; active = well fitted activation curve with a large enough effect in the main read-out, with a control signal flat, not every such curve was filed as active; inconclusive = small, poorly fitted or top-dose-only effect, or a change in a side signal; inactive = no such curve, though single readings can be large or run the other way; % of control where 0% means no effect;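 also: the control signal comes from parental cells without the receptor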
Target sequence (P16473 whole entry, looked up): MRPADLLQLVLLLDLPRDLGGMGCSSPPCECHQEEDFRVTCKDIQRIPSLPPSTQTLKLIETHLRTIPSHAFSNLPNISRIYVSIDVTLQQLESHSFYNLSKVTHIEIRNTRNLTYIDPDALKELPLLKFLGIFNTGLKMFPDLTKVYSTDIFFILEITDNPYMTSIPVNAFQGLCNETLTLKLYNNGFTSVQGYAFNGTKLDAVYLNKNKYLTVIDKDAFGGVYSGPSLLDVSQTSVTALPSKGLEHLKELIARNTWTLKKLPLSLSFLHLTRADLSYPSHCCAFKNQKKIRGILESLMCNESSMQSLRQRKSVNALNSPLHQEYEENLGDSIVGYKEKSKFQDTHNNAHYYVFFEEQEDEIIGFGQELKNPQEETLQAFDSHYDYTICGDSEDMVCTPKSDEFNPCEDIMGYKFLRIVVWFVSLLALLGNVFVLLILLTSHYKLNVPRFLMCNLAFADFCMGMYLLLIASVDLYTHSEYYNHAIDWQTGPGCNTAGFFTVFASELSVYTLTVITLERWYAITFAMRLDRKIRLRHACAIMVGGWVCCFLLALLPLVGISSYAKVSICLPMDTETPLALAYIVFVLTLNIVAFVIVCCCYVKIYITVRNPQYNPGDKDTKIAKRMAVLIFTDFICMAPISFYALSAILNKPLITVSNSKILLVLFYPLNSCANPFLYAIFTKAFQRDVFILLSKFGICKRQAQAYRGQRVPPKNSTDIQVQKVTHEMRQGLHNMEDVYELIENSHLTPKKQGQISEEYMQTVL
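cAMP rise detected as CNG-channel membrane depolarization by fluorescent dye (emission 590 nm), 30 min after compound, following 60 min dye loading containing 100 uM RO 20-1724 at room temperature. Cells: TSHR/CNG HEK 293, with parental CNG HEK 293 as control.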
ERK AVP inh – blocks ERK signaling stimulated by vasopressin; HEK293-V1b, vasopressin-stimulated pERK AlphaScreen; Potency, µM (top dose mostly 57.5 µM), without a hit: at the highest dose activity, negative = inhibition, most hits filed as inhibitors; actives 0.99% (n = 72,000); also: % is scaled to controls: 0 for no effect and ±100 for the full control effect; nearly all actives have a fitted effect of over 55% in size
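HEK293 cells stably expressing V1b receptor, preincubated 30 min at 37 °C with compound, then stimulated 5 min with 25 nM vasopressin. Phospho-ERK by AlphaScreen SureFire after 5 h RT; normalized to DMSO and vasopressin; AC50 by Hill fit.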
Numbers without * were called inactive; i = inactive; ? = inconclusive; nt = no result shown; ! = not active in a repeat; [ ] = remark or other dose. Unless noted, calls follow the shape of the dose curve; as a rule, active = well fitted curve in the direction sought with a large enough effect; inconclusive = small, poorly fitted or top-dose-only effect, or another doubt; inactive = no such curve, though single readings can be large; an effect the other way counts as inactive or inconclusive. Potency is read from the fitted curve at half-maximal effect.

SMILES | PK Bst | Luciferase inh | HEK293 cAMP ctrl | Tau fil binding | TSHR agonist | ERK AVP inh
Cc1ccc(NC(=O)CSCC(N)=O)cc1C | >57 | -27% | 14% | 3.2µM* | 26% | -15%
CC(=O)O[C@@H]1CC[C@]2(C)C(=C[C@@H]([C@@H]3C=C4C[C@@H](OC(C)=O)CC[C@]4(C)C4=C3[C@H]3C[C@@H]5O[C@@]6(CC[C@H](C)CO6)[C@@H](C)[C@@H]5[C@@]3(C)CC4)C3=C2CC[C@@]2(C)[C@H]4[C@@H](C)[C@]5(CC[C@H](C)CO5)O[C@@H]4C[C@H]32)C1 | nt | -1%[11.4 µM] | 3%[11.4 µM] | 6%[11.4 µM] | 2%[11.4 µM] | 16%[11.5 µM]
O=C(Nc1cccc2nsnc12)C1CC(=O)N(c2ccccc2)C1 (stereo not given) | >57 | -1% | 4% | 20µM* | 15% | 7%
CCn1c(C)nc2cc(C(=O)OC(C(F)(F)C(F)F)C(F)(F)C(F)F)ccc21 | nt | 20µM* | ? | 22% | ? | -5%
COc1ccc(OCCSc2nnnn2C2CCCCC2)cc1 | >57 | nt | ? | -10% | ? | 4%
CC(C)C[C@@H](CC(=O)N[C@@H](CCCN)CC(=O)N[C@@H]1CCNC[C@H]1C(=O)N[C@H](CC(=O)N[C@@H](CCC(=O)O)CC(=O)O)Cc1c[nH]c2ccccc12)NC(=O)[C@@H]1CNCC[C@H]1N | nt | nt | 11% | -17% | 5% | nt
O=S(=O)(Nc1ccc(-c2cn3ccsc3n2)cc1)c1ccc2c(c1)OCCO2 | >57 | -8% | 24% | -13% | nt | -19%
COC(=O)N1CCC[C@@]2(CCN(c3ncccn3)C2)C1 | nt | 2%[11.4 µM] | -75% | -2% | ? | -21%
COCCN(C(=O)Cn1nnc2ccccc21)C(C(=O)NC1CCCC1)c1cc(OC)ccc1OC (stereo not given) | >57 | 2% | 25µM* | -4% | ? | -3%
N#Cc1ccc(CN2CCCC3(CCN(C(=O)c4cc(C(F)(F)F)cc(C(F)(F)F)c4)CC3)C2)cc1 | nt | 3%[11.4 µM] | 15% | -19% | 8% | 15%
COc1ccc(CNC(=O)C(c2ccco2)N(Cc2cccs2)C(=O)Cc2cccs2)cc1 (stereo not given) | >57 | -1% | 20µM* | 7% | ? | -18%
CCCCn1c(CN2C(=O)c3ccccc3C2=O)nc2ccccc2c1=O | nt | 2% | 10% | 435% | 20µM* | -20%
CCNc1nc(N)c(C(=O)c2ccc(Cl)s2)s1 | 2.2* | ? | -9% | ? | -26% | 3.2µM*
Nc1ncnc2nn([C@H]3O[C@@H](CO)[C@@H](O)[C@H]3O)nc12 | nt | 2%[11.4 µM] | 4%[11.4 µM] | 7%[11.4 µM] | -8%[11.4 µM] | -2%[11.5 µM]
c1ccc2cc(NCNc3ccc4ccccc4c3)ccc2c1 | nt | -14%[11.4 µM] | 10%[11.4 µM] | 2.5µM* | -1%[11.4 µM] | -23%[11.5 µM]
Nc1ccccc1NC1=CC(=O)CC(c2ccco2)C1 (stereo not given) | >57 | -5% | 2% | 16µM* | 11% | ?
CC1(C)O[C@H]2C[C@@H]3[C@H]4CCC5=CC(=O)CC[C@@]5(C)[C@]4(F)[C@@H](O)C[C@@]3(C)[C@@]2(C(=O)CCl)O1 | nt | 0%[25.5 µM] | 12%[25.6 µM] | -2%[25.6 µM] | 4%[25.6 µM] | 1%[25.7 µM]
COC(=O)c1ccccc1NC(=O)CSc1nnc(COc2cccc(OC)c2)n1C | >57 | -1% | 13µM* | 9% | ? | 7%
N#Cc1cc2sc3nc4ccccc4n3c2cc1C#N | >57 | 0% | -7% | 3% | -2% | -5%
N[C@H](C(=O)O)C1[C@H](C(=O)O)[C@H]1C(=O)O (stereo not given in full) | nt | 5% | 9% | 30% | 15% | -1%
CCN(CC)CCCC(C)NC(=O)c1ccc(-n2c(=O)c(=O)[nH]c3ccccc32)cc1 (stereo not given) | nt | nt | 5% | nt | 6% | nt
CN(c1ccc(O)cc1)c1nc(-c2ccccc2)cs1 | ? | 13µM* | -38% | ? | ? | -25%
CCCCOc1ccccc1NC(=O)c1ccco1 | nt | -4% | 16µM* | 1% | ? | -19%
N#Cc1c(-c2ccco2)cc(-c2ccc(F)cc2)nc1N | 4.7* | 1% | ? | -17% | ? | 5%
Nc1c(C(=O)NCc2ccco2)sc2nc3c(cc12)C(=O)CCC3 | >57 | 1% | -4% | 20µM* | -3% | ?
SMILES | PK Bst | Luciferase inh | HEK293 cAMP ctrl | Tau fil binding | TSHR agonist | ERK AVP inh
CCOc1ccc2nc(N3CCC(C(=O)N4CCN(c5ccccn5)CC4)CC3)sc2c1 | nt | 6.3µM* | 11% | 91% | 8% | 20µM*
COc1ccc(-c2ccc(-c3nnn(CC(=O)N4CCOCC4)n3)cc2)cc1 | 2.6* | 1.6µM* | 2% | -3% | 1% | 0%
CN1CCN(c2ncc3ncc(=O)n(CCc4ccccc4)c3n2)CC1 | nt | -2%[11.4 µM] | 8% | -4% | 3% | 25%
O=C(Nc1ccc(C(=O)Nc2ccc(C(=O)Nc3ccc(S(=O)(=O)O)c4cc(S(=O)(=O)O)cc(S(=O)(=O)O)c34)cc2)cc1)Nc1ccc(C(=O)Nc2ccc(C(=O)Nc3ccc(S(=O)(=O)O)c4cc(S(=O)(=O)O)cc(S(=O)(=O)O)c34)cc2)cc1 | nt | 2% | -25% | ? | -14% | -21%
Cc1cc(NC(=O)c2ccc3c(c2)OCO3)no1 | nt | 7.9µM* | -9% | -7% | -10% | -3%
COC(=O)[C@@]1(Cc2ccc(F)cc2)[C@H]2c3cc(C(=O)N(C)C)n(Cc4ccc(O)c(OC)c4)c3C[C@H]2CN1C(=O)c1ccccc1 | nt | nt | ? | 2% | ? | 18%
COc1ccc(-c2nnc(Nc3nc4c(OC)cccc4s3)o2)cc1 | >57 | 10µM* | ? | 421% | ? | 6%
CC(C)[C@@H]1O[C@H](/C=C\c2ccccc2)OCC1(C)C | nt | 0%[11.4 µM] | 22%[11.4 µM] | -1%[11.4 µM] | 5%[11.4 µM] | 1%[11.5 µM]
O=C1c2c(O)ccc([N+](=O)[O-])c2C(=O)c2c([N+](=O)[O-])ccc(O)c21 | nt | nt | -118% | 0.2µM* | ? | -9%
COc1ccc(-c2cc(-c3ccccc3O)[nH]n2)cc1OC | nt | 4µM* | 5% | 90% | 5% | ?
COc1ccc2nc(NC(=O)C3CCN(S(=O)(=O)c4cccc5nsnc45)CC3)sc2c1 | 3* | -2% | -12% | 13µM* | 20% | 6%
C/C=C\C1=C(CO)[C@H](O)[C@H]2OC2[C@@H]1O (stereo not given in full) | nt | 1%[11.4 µM] | 4%[11.4 µM] | nt | -2%[11.4 µM] | 17%[11.5 µM]
CCOc1ccc(OCc2cccc(C(=O)O)c2)cc1 | 0.76* | 0.79µM* | 3% | 7% | 3% | -8%
COC(=O)c1c(-c2cccnc2)csc1NC(=O)c1cc(C)on1 | ? | 13µM* | 0% | 2% | -3% | -15%
Cc1cc(NCCOCCO)n2ncc(-c3ccc(Cl)cc3)c2n1 | 6.7* | 6.3µM* | -31% | 1% | ? | -8%
COC(=O)CNc1c(-c2ccccn2)nc2ccc(Br)cn12 | ? | 13µM* | -7% | 81% | 0%[11.4 µM] | 7%
CCc1ccc2c(c1)[C@]1(C(=O)N2)[C@@H]2C(=O)N(Cc3ccccc3)C(=O)[C@@H]2[C@@H]2CCCN21 | >57 | 1% | -2% | 20µM* | 4% | -7%
CC(=O)C[C@H](O)[C@@H](NC(=O)OC(C)(C)C)C(C)C | nt | 2%[11.4 µM] | 18%[11.4 µM] | nt | 11%[11.4 µM] | 11%[11.5 µM]
CCc1ccccc1NC(=O)c1cc2sccc2n1C | nt | -6% | 32µM* | -17% | ? | ?
COc1cc(S(=O)(=O)N2CCCCCC2)c(OC)cc1Br | nt | 1% | 16µM* | -8% | ? | 13%
CCOC(=O)C1CCN(c2ncnc3c2[nH]c2cccc(OC)c23)CC1 | nt | -3% | -9% | 18% | -26% | -21%
